# IL1B secr inh – inhibitors of inflammasome signaling (IL-1 beta secretion); 360,000 compounds, 4.7% hits; activity change, % at 57.5 µM; THP-1 LPS/ATP IL-1B secretion, AlphaLISA, 16 h; stronger effect = lower value; in the data active = activity change below about -50%; inconclusive = mostly about -30% to -49%; also: % is scaled to controls: 0 for no effect and ±100 for the full control effect
#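 Secreted IL-1B measured by AlphaLISA bead assay after 16 h compound exposure of THP-1 cells; compounds (final up to 57.5 uM) added 1 h before LPS (250 ng/mL) and ATP (1.25 mM) stimulation; lower signal means less secretion.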
# MCF10A rereplic – DNA re-replication induction in MCF 10a cells; MCF 10A DNA re-replication, Hoechst nuclear intensity, 48 h; Potency, µM (series often up to 46.1 µM), for inactives: at the top dose activity, positive = re-replication, usual class: activators; 350,000 compounds, 2.9% hits; AID 624296; also: potency is read from the fitted curve at half-maximal effect; % of control where 0% means no effect; nearly all actives have a fitted effect of over 50% in size
# Giardia kill – kills Giardia lamblia. Giardia lamblia trophozoite viability. activity change, % at 7.66 µM, hits read low. 340,000 compounds, 0.15% hits. AID 540267; in the data active = activity change below about -80%; inconclusive = between about -30% and that limit;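 also: parasites exposed to compound for two days anaerobically before the ATP read; % is scaled to controls: 0 for no effect and ±100 for the full control effect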
#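 Each well holds 100 Giardia trophozoites and compound. After two days (48 hrs) at 37 deg C in anaerobic conditions, ATP is quantified by luminescence.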
# Vif-APOBEC3G blk – Vif-A3G binding inhibition; Q9HC16; HeLa A3G-eYFP + Vif (tagged APOBEC3G with the HIV-1 protein that degrades it), YFP fluorescence, overnight; Potency, µM (doses to about 46.1 µM), for inactives: top-dose activity, negative = active, usual class: inhibitors; 410,000 compounds, 0.076% hits; AID 602310; also: potency is read from the fitted curve at half-maximal effect; % is scaled to controls: 0 for no effect and ±100 for the full control effect; nearly all actives have a fitted effect of over 60% in size
# Target sequence (Q9HC16 whole entry, looked up): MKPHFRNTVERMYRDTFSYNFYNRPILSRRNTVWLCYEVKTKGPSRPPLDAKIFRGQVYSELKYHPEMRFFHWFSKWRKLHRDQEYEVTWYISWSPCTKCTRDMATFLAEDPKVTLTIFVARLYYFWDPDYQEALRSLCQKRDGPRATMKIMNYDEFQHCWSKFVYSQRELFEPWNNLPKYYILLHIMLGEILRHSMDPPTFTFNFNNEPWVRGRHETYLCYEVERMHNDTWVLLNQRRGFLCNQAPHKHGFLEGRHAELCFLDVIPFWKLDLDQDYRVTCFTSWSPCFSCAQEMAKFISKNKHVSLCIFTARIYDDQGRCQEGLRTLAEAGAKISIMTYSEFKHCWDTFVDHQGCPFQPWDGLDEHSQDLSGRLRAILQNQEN
#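 Read-out is eYFP fluorescence (Ex 488/Em 500-530) from Vif-expressing HeLa A3G-eYFP cells; more signal means A3G escaped Vif-mediated degradation. Cells plated overnight, compound pinned in, incubated overnight at 37 deg C.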
# Vif-A3F inh – blocks the Vif interaction with APOBEC3F; HeLa A3F-eYFP + Vif (tagged APOBEC3F with the HIV-1 protein that degrades it), YFP fluorescence increase; Potency, µM (series often up to 46.1 µM), inactives show at the top dose activity, negative = active; 390,000 compounds, 0.2% hits; AID 602313; also: potency is read from the fitted curve at half-maximal effect; % of control where 0% means no effect; nearly all actives have a fitted effect of over 65% in size
#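 HeLa cells stably expressing A3F-eYFP plus Vif, plated and incubated overnight at 37 deg C, then exposed to compounds overnight at 37 deg C. Blocked degradation read as raised yellow fluorescence (Ex 488/Em 500-530).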
# SW480 rerep – inducers of DNA re-replication in SW480 colon cancer cells; SW480 DNA re-replication, Hoechst DNA content imaging, 48 h; Potency, µM (doses to about 46.1 µM), inactives show top-dose re-replication activation, actives largely listed as activators; 340,000 compounds, 1.8% hits; AID 624297; also: potency is read from the fitted curve at half-maximal effect; % of control where 0% means no effect; nearly all actives have a fitted effect of over 55% in size
#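 Treated cells incubate 48 hr (37 C, 5% CO2), are stained 40 min with Hoechst, and nuclear fluorescence is enumerated; a rise in nuclei with high DNA signal marks re-replication.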
# * marks the source's active call; other numbers are inactive results; ? = inconclusive; nt = no result given. An excerpt weighted towards active compounds, which were near 6.9% of everything screened. Unless noted, calls follow the shape of the dose curve; as a rule, active = well fitted curve in the direction sought with a large enough effect; inconclusive = small, poorly fitted or top-dose-only effect, or another doubt; inactive = no such curve, though single readings can be large; an effect the other way counts as inactive or inconclusive.
SMILES,IL1B secr inh,MCF10A rereplic,Giardia kill,Vif-APOBEC3G blk,Vif-A3F inh,SW480 rerep
CCN(C[C@H]1N[C@@](CC)(C(=O)OC)[C@H]2C(=O)N(Cc3ccccc3)C(=O)[C@@H]12)C(=O)Nc1ccc(C(F)(F)F)cc1,-108*,1%,?,6%,-1%,3%
O=C(Nc1ccc(F)cc1Cl)c1cnc(N2CCOCC2)c2ccccc12,nt,nt,nt,0%,0%,nt
COc1ccc2c(c1)sc1ncc(C(=O)NCc3cccc(Cl)c3)c(=O)n12,nt,nt,nt,-2%,-1%,nt
OC[C@H]1O[C@@H](c2nc(-c3cccc4ccccc34)no2)[C@H](O)[C@@H]1O,-68*,nt,nt,-3%,nt,nt
COc1cc2ccccc2cc1C(=O)N(CCN(C)C)c1nc2c(OC)ccc(OC)c2s1,-53*,?,-5,?,1%,?
C=C1CCN(C(C)C(=O)OCc2ccc(C)cc2)S(=O)(=O)c2ccccc21 (configuration not stated),nt,nt,12,2%,nt,nt
N#Cc1cn(-c2ccccc2)nc1-c1ccc2c(c1)OCCO2,2,10µM*,7,0%,0%,-3%
CC(=O)c1cnc2n(c1=O)CCS2,-3,-17%,0,2%,15%,13µM*
COc1ccc(-c2cc(C#N)nc(Cl)n2)cc1,nt,?,-6,-22%,0%,24%
COc1ccc(OC)c(-c2noc(CSc3nnc(Cc4ccccc4)n3-c3cccc(C)c3)n2)c1,nt,nt,nt,0%,2%,nt
CCOC(=O)c1ccc(NC(=O)CSc2nnc(CNC(=O)c3ccc(OC)cc3)n2CC)cc1,nt,nt,nt,-4%,-16%,nt
CCOc1cc(NC(=O)c2ccccc2OC)c(OCC)cc1NC(=O)c1ccccc1,?,?,4,1%,0%,15µM*
CCc1nc2c(cnn2-c2ccc(Cl)cc2)c(=O)n1-c1ccc(OC)c(Cl)c1,nt,nt,nt,2%,-1%,nt
c1cc2ccc3ccc(CN4CCOCC4)c4ccc(c1)c2c34,-77*,?,24,1%,-10%,11%
O=c1[nH]c(NNC(=S)NCc2ccccc2)nc2c1C1(CCCCC1)Cc1ccccc1-2,-23,12µM*,0,-14%,1%,-39%
COc1ccc2oc(=O)c(C(=O)NCc3ccccc3)cc2c1,-17,-14%,24,0%,0%,3%
NC(=O)c1ccccc1N/C=C/C(=O)c1ccc(F)cc1,-6,25%,-14,-7%,0%,6%
CCOC(=O)C1CCCN(c2nc3ccccc3nc2C(C#N)C(=O)NCc2ccccc2)C1 (configuration not stated),-5,?,-14,-10%,-5%,?
C/C(=N\Nc1nccnc1Cl)c1ccc(O)cc1,-25,9%,2,-1%,2%,?
COC(=O)c1cc(-c2ccc(OC)c(OC)c2)c2c(=O)[nH]c(=O)n(C)c2n1,-4,6.5µM*,22,-3%,-16%,29%
COc1ccc(Cl)cc1NC(=O)CN(C)CC(=O)Nc1ccc(Br)cc1,-89*,?,-2,-7%,-7%,3%
CN1CCN(C2=Nc3c(Cl)cc(Cl)c4cccc2c34)CC1,-53*,-2%,-6,-10%,-6%,-46%
COCCCNC(=O)/C(C#N)=C/c1c(N2CCN(c3cccc(Cl)c3)CC2)nc2c(C)cccn2c1=O,-66*,?,-6,-10%,-1%,0%
Cc1ccc(Cl)cc1N(C)C(=O)Cn1ncc2c([nH]c3ccccc32)c1=O,-6,?,4,-5%,5%,21µM*
Cc1ccc(/C([O-])=C(/C(=S)NCc2ccc3c(c2)OCO3)[n+]2ccc(N(C)C)cc2)c(C)c1,-68*,-26%,4,-4%,?,-70%
CCCNc1ncnc2c1c(-c1ccccc1)cn2-c1ccccc1,nt,nt,nt,-8%,9%,nt
COc1ccc(-c2nc(-c3ccc(NC(=O)c4ccc(Br)o4)cc3)no2)cc1OC,-18,2.6µM*,-2,-13%,11%,15%
COc1ccc(S(=O)(=O)c2cnc3ccccc3n2)cc1,-58*,?,-5,-13%,-14%,?
CC(=O)c1cc2c(cc1NC(=O)CSc1nc3ccc(C)cc3[nH]1)OCO2,-74*,6%,-22,0%,-3%,8%
CCOc1ccc(/C=C/C(=O)NC2CCCCC2)cc1,-6,14%,9,-1%,-2%,-1%
